Source: PubChem BioAssay AID686978 (National Center for Advancing Translational Sciences (NCATS), 2013)
Several values for one entry are separate records, joined by “and”; a condition that tells them apart may be missing. Identical values can stand only once. Screen size: about 420,000 compounds; about 64,000 (15%) were called active. Not shown: some 27% with an inconclusive outcome. Many of the other results were omitted from the sample, so actives are more common in it than they were. Unmarked numbers belong to inactive results. Calls follow the shape of the dose curve; as a rule, active = well fitted inhibition curve with a large enough effect; inconclusive = small, poorly fitted or top-dose-only effect; inactive = flat fitted curve, though single readings scatter.

Experiment: qHTS for Inhibitors of human tyrosyl-DNA phosphodiesterase 1 (TDP1): qHTS in cells in absence of CPT; also: nearly all actives have a fitted effect of over 55% in size
Conditions: DT40 Tdp1-/- hTDP1 cells, no CPT, ATP luminescence, 48 h; series mostly up to 46.2 µM; activity change, negative = growth inhibition: at the top concentration
Summary of the method: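 Growth of hTDP1-complemented DT40 Tdp1-knockout cells is measured by ATP luminescence after at least 48 hr compound exposure at 37 °C, with DMSO substituting for the 20 nM CPT used in the parallel screen.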
% is scaled to controls: 0 for no effect and ±100 for the full control effect; potency is read from the fitted curve at half-maximal effect.

SMILES | Potency | activity change, negative = growth inhibition
COc1ccc(NC(=O)N2CCC3(CC2)OCCO3)c(OC)c1 |  | 7.95%
C=CCn1c(O)c(/C=N/N2CCOCC2)c(=O)[nH]c1=S |  | 3.41%
CC1CNCCN1c1ccc(Cl)cc1 (stereo not drawn) |  | -20.8%
CCN(CC)CCOC(=O)c1cc2cc(COC)ccc2o1 | inactive | 
CCOC(=O)c1ccc(N2C(=O)c3[nH]nc(-c4ccccc4)c3C2c2ccc(C(C)C)cc2)cc1 (stereo not drawn) | 25.9 µM (active) | 
COC(=O)C1=C(c2ccc(F)cc2F)C[C@@H]2CC[C@H]1N2C(=O)NC1CC1 |  | -26.6%
COc1ccc2cc1Oc1ccc(cc1)C[C@H]1c3cc(c(OC)cc3CCN1C)Oc1c(O)c(OC)cc3c1[C@H](C2)N(C)CC3 | 8.2 µM (active) | 
c1ccc(N2Cc3ccccc3-n3nncc3C2)nc1 |  | -28.4%
O=C(Nc1ccc(Cl)cc1C(=O)c1ccccc1)c1cc(Cl)cc(Cl)c1 |  | -8.13%
CCCCn1c(=O)c(C(=O)Nc2ccccc2Cl)c(O)c2ccccc21 | 25.9 µM (active) | 
COc1ccccc1C(=O)N[C@@H]1c2ccccc2C2(CCN(Cc3nc(C(C)C)cs3)CC2)[C@H]1O | 1.64 µM (active) | 
COc1ccccc1CNC(=O)Cn1c(=O)oc2cc(Cl)ccc21 | 18.4 µM (active) | 
CCCN(C/C=C/I)C1CCc2ccc(O)cc2C1 (stereo not drawn) | 20.6 µM (active) | 
O=C1NCN(c2ccccc2)C12CCN(C(c1cccs1)c1nnnn1C1CCCCC1)CC2 (stereo not drawn) | 16.4 µM (active) | 
CCCCCn1c(=O)c(C(=O)Nc2c(C)n(C)n(-c3ccccc3)c2=O)c(O)c2ccccc21 | 4.61 µM (active) | 
O=c1[nH]c2ccccc2n1C1CCN(C(c2ccccc2)c2nnnn2Cc2ccccc2)CC1 (stereo not drawn) | 14.6 µM (active) | 
O=C(O)CCn1cc(C=C2C(=O)NC(=S)NC2=O)c(-c2cccc(Br)c2)n1 |  | -1.85%
c1ccc(CCCCN2CCC(c3ccccc3)CC2)cc1 | 11.9 µM (active) and 18.4 µM (active) | 
Cc1ccsc1C(=O)C1CCCN(Cc2ccc(O)cc2)C1 (stereo not drawn) |  | -18%
COc1ccc(N=Cc2c(O)n(C)c(=O)[nH]c2=O)cc1 |  | 13.5%
Cc1cc(-c2ccc(N)c(C)c2)ccc1N |  | -2.65%
CCOC(=O)C(O)(c1ccc(N)c(OC)c1)C(F)(F)F (stereo not drawn) |  | -3.69%
COc1c(O)ccc2c1-c1c3c(cc4c1C(C2)N(C)CC4)OCO3 (stereo not drawn) | inactive | 
CCCCC/C=C\C/C=C\C/C=C\CCCCCCC(=O)NCCO |  | -2.66% [at 4.12 µM]
CCOC(=O)CC1=C(C(=O)OCC)C2(C(=O)N1)C(C(=O)OC)=C(N)Oc1ccccc12 (stereo not drawn) | inactive | 
Cc1cccc(NC(=O)OC2CN3CCC2CC3)c1 (stereo not drawn) |  | -16%
COCCNC(=O)CN1C2CCC1CC(O)(c1cccnc1)C2 (stereo not drawn) |  | -16.8%
Cc1c(Oc2cc(NN3CCCCC3)c([N+](=O)[O-])cc2[N+](=O)[O-])cccc1[N+](=O)[O-] |  | -29.6%
